Assay [1] in a line: antimalarial activity against Dd2 strain (AID 2302;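 active = growth inhibition above 50% at the single 2 µM test dose, taken to imply half-maximal potency below 2 µM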;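 also: 0% = DMSO untreated growth and 100% = chloroquine plus artemisinin killed control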). The conditions noted are these: P. falciparum Dd2 in RBCs, LDH growth readout, 72 h; at 2 µM; active compounds read high.
The nature of assay [2]: human hepatoma cell viability loss – ATP luminescence, cytotoxicity control for P. falciparum antimalarial project, primary screen (AID 2303;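 active = inhibition above 50%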;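 also: 0% = DMSO wells and 100% = digitonin-killed cells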). The conditions noted are these: HepG2 viability, 24-48 h, at 10 µM, active compounds read high.
The target of assay [3] is L-lactate dehydrogenase (Plasmodium falciparum (isolate CDC / Honduras)) (UniProt Q27743). The assay can be described thus: PfLDH activity inhibition – cell lysate, 3D7 strain, counter-screen for P. falciparum growth inhibition project (AID 2304).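 Also: 0% = vehicle and 100% = reference inhibitor.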 The note with it: P. falciparum 3D7 crude extract, LDH APAD/NBT absorbance; at 2 µM; active compounds read high. For orientation: The purpose of a counterscreen is to sort out artefacts and off-target activity.
L-lactate dehydrogenase (Plasmodium falciparum (isolate CDC / Honduras)), sequence (Q27743 whole entry, looked up): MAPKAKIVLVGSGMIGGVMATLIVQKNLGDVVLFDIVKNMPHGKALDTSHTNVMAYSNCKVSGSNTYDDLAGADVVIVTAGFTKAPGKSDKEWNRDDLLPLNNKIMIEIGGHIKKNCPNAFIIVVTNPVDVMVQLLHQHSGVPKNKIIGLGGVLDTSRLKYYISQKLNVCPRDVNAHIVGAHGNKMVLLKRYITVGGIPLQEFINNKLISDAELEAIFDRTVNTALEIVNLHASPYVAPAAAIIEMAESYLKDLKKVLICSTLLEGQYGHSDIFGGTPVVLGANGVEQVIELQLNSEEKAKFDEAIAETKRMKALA

The nature of assay [4]: inhibition of 3D7 malaria parasite growth – strain 3D7 (AID 2306).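 Also: 0% = DMSO wells and 100% = chloroquine plus artemisinin control wells.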 The conditions noted are these: P. falciparum 3D7 erythrocytic growth, LDH absorbance, 72 h; at 2 µM; active compounds read high.
The target in assay [5] is Calcium-dependent protein kinase 1 (Plasmodium falciparum (isolate 3D7)) (UniProt P62344). Nature of the assay: PfCDPK1 kinase inhibitors, biochemical, TCAMS library (AID 1159585; cut-off not given, nearly all actives have IC50 up to about 0.98 µM;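 also: inhibitors leave more ATP so luminescence rises with inhibition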). The note with it: recombinant PfCDPK1, Kinase-Glo ATP depletion luminescence. For orientation: Kinase-Glo reads ATP consumption through a luciferase reaction.
Calcium-dependent protein kinase 1 (Plasmodium falciparum (isolate 3D7)), sequence (P62344 whole entry, looked up): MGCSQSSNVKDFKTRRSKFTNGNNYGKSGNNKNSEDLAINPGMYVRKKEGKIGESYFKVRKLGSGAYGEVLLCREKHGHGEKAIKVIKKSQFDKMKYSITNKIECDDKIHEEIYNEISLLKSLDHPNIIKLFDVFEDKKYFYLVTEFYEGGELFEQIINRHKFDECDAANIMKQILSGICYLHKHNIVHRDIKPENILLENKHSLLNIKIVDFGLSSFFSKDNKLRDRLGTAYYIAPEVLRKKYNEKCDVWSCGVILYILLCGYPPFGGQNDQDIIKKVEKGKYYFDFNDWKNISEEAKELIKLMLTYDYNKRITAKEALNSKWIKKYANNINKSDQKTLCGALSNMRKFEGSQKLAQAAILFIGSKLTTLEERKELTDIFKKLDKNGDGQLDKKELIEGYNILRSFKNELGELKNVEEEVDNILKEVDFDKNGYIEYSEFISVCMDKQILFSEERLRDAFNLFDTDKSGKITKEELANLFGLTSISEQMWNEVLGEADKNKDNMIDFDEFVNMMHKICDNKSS
For assay [6], the target named is Plasmodium falciparum protein kinase 6 (PK6, PF3D7_1337100) (UniProt Q8IDW1). Nature of the assay: PfPK6 kinase inhibitors, biochemical, TCAMS library (AID 1159586). The conditions noted are these: recombinant PfPK6, Kinase-Glo ATP depletion luminescence.
Plasmodium falciparum protein kinase 6 (PK6, PF3D7_1337100), sequence (Q8IDW1 1-305): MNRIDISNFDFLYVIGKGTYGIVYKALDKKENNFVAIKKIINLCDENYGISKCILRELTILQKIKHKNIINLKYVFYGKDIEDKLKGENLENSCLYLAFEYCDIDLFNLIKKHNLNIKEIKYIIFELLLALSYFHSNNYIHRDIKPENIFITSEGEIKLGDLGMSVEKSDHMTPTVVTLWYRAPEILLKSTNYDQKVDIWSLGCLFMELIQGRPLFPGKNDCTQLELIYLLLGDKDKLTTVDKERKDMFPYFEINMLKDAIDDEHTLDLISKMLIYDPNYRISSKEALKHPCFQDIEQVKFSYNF
The target in assay [7] is Protein kinase 7 (PK7), Plasmodium falciparum 3D7 (PF3D7_0213400) (UniProt Q7YTF7). The assay can be described thus: inhibition of Plasmodium PK7 catalytic activity – biochemical, TCAMS antimalarial set, Kinase-Glo luminescence (AID 1159587). The conditions noted are these: recombinant PfPK7, Kinase-Glo ATP depletion luminescence.
Protein kinase 7 (PK7), Plasmodium falciparum 3D7 (PF3D7_0213400), sequence (Q7YTF7 1-343): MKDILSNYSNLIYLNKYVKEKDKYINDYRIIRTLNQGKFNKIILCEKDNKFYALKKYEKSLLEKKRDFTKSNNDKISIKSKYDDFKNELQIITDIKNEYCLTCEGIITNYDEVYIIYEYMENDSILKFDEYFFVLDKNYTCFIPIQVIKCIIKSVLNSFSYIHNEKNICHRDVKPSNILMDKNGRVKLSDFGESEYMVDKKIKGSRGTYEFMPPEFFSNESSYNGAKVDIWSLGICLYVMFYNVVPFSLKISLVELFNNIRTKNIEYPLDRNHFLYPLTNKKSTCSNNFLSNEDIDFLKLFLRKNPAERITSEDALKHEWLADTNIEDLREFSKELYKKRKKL
For assay [8], the target named is Calcium-dependent protein kinase 4 (Plasmodium falciparum (isolate 3D7)) (UniProt Q8IBS5). The assay can be described thus: PfCDPK4 kinase inhibitors, biochemical, TCAMS library (AID 1159588; cut-off not given, nearly all actives have IC50 up to about 0.91 µM). The note with it: recombinant PfCDPK4, Kinase-Glo ATP depletion luminescence.
Calcium-dependent protein kinase 4 (Plasmodium falciparum (isolate 3D7)), sequence (Q8IBS5 whole entry, looked up): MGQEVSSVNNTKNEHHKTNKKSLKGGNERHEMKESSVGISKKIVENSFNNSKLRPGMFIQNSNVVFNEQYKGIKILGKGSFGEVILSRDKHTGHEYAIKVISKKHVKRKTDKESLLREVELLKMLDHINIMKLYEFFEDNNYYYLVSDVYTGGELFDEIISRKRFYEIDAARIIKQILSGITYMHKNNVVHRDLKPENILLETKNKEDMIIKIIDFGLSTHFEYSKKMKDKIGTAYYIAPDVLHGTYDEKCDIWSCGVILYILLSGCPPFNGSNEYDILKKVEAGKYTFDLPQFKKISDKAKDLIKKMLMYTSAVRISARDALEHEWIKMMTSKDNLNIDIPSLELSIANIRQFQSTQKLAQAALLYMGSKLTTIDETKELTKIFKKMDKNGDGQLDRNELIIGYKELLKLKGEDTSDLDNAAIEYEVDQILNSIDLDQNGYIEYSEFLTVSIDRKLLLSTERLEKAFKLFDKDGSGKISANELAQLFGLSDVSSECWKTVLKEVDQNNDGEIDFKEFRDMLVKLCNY

Values without a mark were called inactive. For some assays here: Potency and affinity values are given separately. Active and inactive are the calls of the source. Unless noted, no rule for the calls is given here.

On to `CNC(=S)NCc1cnc2ccccn12`, for which the growth inhibition in assay [1] was -2%; in assay [4] it was 97% (active). In addition, the inhibition – broadly, the relative decrease from the control value, in per cent – in assay [2] is -2%; in assay [3], 3%. The outcome in assay [5], in assay [6], in assay [7] and in assay [8] was inactive.
In the case of `COc1ccccc1N1CCN(C(C(=O)NCc2cccc(F)c2)c2ccc(C)cc2)CC1` (configuration not stated), the growth inhibition was 80% (active) in assay [1] and 94% (active) in assay [4]. Moreover, the results for the inhibition in assay [2] and in assay [3] were 4% and 1%, respectively. Besides, the outcome in assay [5], in assay [6], in assay [7] and in assay [8] was inactive.
In the case of `O=C(/C=C/c1ccc(Cl)c(Cl)c1)NCCCCCN1CCC(NC(=O)Nc2ccc(F)c(F)c2)CC1`, the growth inhibition was 4% in assay [1] and 99% (active) in assay [4]. The figures for the inhibition in assay [2] and in assay [3] were 24% and 2%, respectively. Moreover, the outcome in assay [5], in assay [6], in assay [7] and in assay [8] was inactive.
In the case of `O=C(Nc1ccc(OC2CCN(Cc3ccco3)CC2)c(Cl)c1)c1ccc2ncccc2c1`, the growth inhibition in assay [1] is 40%; in assay [4], 97% (active). For the same molecule, the results for the inhibition in assay [2] and in assay [3] were -5% and -4%, respectively. Moreover, the result in assay [5], in assay [6], in assay [7] and in assay [8] was inactive.
With `CCOc1ccc2c(NN=Cc3ccc(OC)c(OC)c3)cc(C)nc2c1`, the values for the growth inhibition in assay [1] and in assay [4] were 58% (active) and 100% (active), respectively. Further, the inhibition is 22% in assay [2] and 2% in assay [3]. The result in assay [5], in assay [6], in assay [7] and in assay [8] was inactive.
Turning to `O=C(CCn1c2ccccc2c2ccccc21)NN=Cc1ccco1`, the growth inhibition in assay [1] is -3%; in assay [4] it was 96% (active). The results for the inhibition in assay [2] and in assay [3] were 6% and -3%, respectively. Also, the result in assay [5], in assay [6], in assay [7] and in assay [8] was inactive.
On to `COc1cccc(-c2cc(C(=O)Nc3ccc4nc(-c5ccccc5)[nH]c4c3)[nH]n2)c1`, for which the values for the growth inhibition in assay [1] and in assay [4] were 65% (active) and 100% (active), respectively. Also, the inhibition in assay [2] is 68% (active); in assay [3], 2%. The outcome in assay [5], in assay [6], in assay [7] and in assay [8] was inactive.
Take `COc1ccc(CN(C)CCCc2ccc(NC(=O)c3cc4ccccc4[nH]3)cc2)cc1OC`: the growth inhibition in assay [1] is 31%; in assay [4], 97% (active). Moreover, the inhibition in assay [2] was 39%; in assay [3], -5%. Further, the result in assay [5], in assay [6], in assay [7] and in assay [8] was inactive.
On to `O=C(Nc1ccc(Cl)cc1)c1cc(Cl)cc2[nH]c(C(F)(F)F)nc12`, for which the growth inhibition in assay [1] and in assay [4] was 100% (active) in each case. In addition, the results for the inhibition in assay [2] and in assay [3] were 87% (active) and 2%, respectively. Also, the result in assay [5], in assay [6], in assay [7] and in assay [8] was inactive.
For `CC(C)(C)c1ccc(CNC(=O)/C=C/c2ccc(-c3nc4ccc(C(C)(C)C)cc4[nH]3)cc2)cc1`, the growth inhibition in assay [1] was 66% (active); in assay [4] it was 100% (active). For the same molecule, the inhibition was 35% in assay [2] and -2% in assay [3]. Besides, the result in assay [5], in assay [6], in assay [7] and in assay [8] was inactive.
Take `O=S(=O)(NCCN1CCCC1)c1ccc(-c2cccc(CNCc3ccsc3)c2)s1`: the growth inhibition in assay [1] is 43%; in assay [4], 90% (active). Besides, the inhibition in assay [2] was 42%; in assay [3] it was 0%. Moreover, the result in assay [5], in assay [6], in assay [7] and in assay [8] was inactive.
Consider `c1cncc(-c2cc(N3CCc4ccccc4C3)nc(-c3ccncc3)n2)c1`, for which the growth inhibition in assay [1] and in assay [4] was 100% (active) each time. Also, the figures for the inhibition in assay [2] and in assay [3] were 56% (active) and -5%, respectively. Further, the result in assay [5], in assay [6], in assay [7] and in assay [8] was inactive.
Regarding `CN(C)Cc1c(O)ccc2[nH]c(-c3ccc(F)cc3F)nc12`, the results for the growth inhibition in assay [1] and in assay [4] were 17% and 99% (active), respectively. The inhibition in assay [2] is 4%; in assay [3], -2%. The outcome in assay [5], in assay [6], in assay [7] and in assay [8] was inactive.
Consider `CC(C)N1CCN(C(CN2CCN(CCCOc3ccc4ccccc4c3)CC2)c2ccc(F)cc2)CC1` (configuration not stated), for which the growth inhibition in assay [1] is 91% (active); in assay [4], 101% (active). Besides, the inhibition in assay [2] is 59% (active); in assay [3] it was 5%. The outcome in assay [5], in assay [6], in assay [7] and in assay [8] was inactive.
Consider `c1cc(-c2ccc(CNCCc3ccncc3)cc2)cc(-c2nc3ccccc3[nH]2)c1`, for which the growth inhibition is 99% (active) in assay [1] and 101% (active) in assay [4]. Moreover, the inhibition in assay [2] is 41%; in assay [3] it was -8%. In addition, the result in assay [5], in assay [6], in assay [7] and in assay [8] was inactive.
As to `COc1ccc2nccc([C@@H](O)CN3CCC(NCc4ccc5c(c4)NC(=O)CS5)CC3)c2c1`, the growth inhibition in assay [1] is 36%; in assay [4], 102% (active). Besides, the inhibition in assay [2] is -4%; in assay [3], -1%. For the same molecule, the result in assay [5], in assay [6], in assay [7] and in assay [8] was inactive.
Consider `c1cc(-c2cc3ccc(C4=NCCN4)cc3[nH]2)ccc1C1=NCCN1`, for which the growth inhibition in assay [1] is 99% (active); in assay [4] it was 97% (active). Besides, the figures for the inhibition in assay [2] and in assay [3] were 15% and -1%, respectively. Further, the outcome in assay [5], in assay [6], in assay [7] and in assay [8] was inactive.
`N#Cc1ccc(S(=O)(=O)N2C(c3cccc([N+](=O)[O-])c3)C(C(=O)c3ccccc3)N(C3CCCCC3)C2c2cccc([N+](=O)[O-])c2)cc1` (configuration not stated): the growth inhibition in assay [1] was 79% (active); in assay [4], 83% (active). For the same molecule, the inhibition in assay [2] is 16%; in assay [3], -1%. The outcome in assay [5], in assay [6], in assay [7] and in assay [8] was inactive.
As for `CN(Cc1cccc(F)c1)C1CCN(c2cc(NC(=O)c3ccc(F)cc3)ccn2)CC1`, the growth inhibition in assay [1] was 36%; in assay [4], 95% (active). Moreover, the inhibition in assay [2] was -3%; in assay [3] it was 3%. For the same molecule, the result in assay [5], in assay [6], in assay [7] and in assay [8] was inactive.

The values are drawn from PubChem BioAssay.
